Measured values reported in PubChem BioAssay (NCATS).
Inconclusive results are not listed. Calls of active or inactive are those of the source. Calls follow the shape of the dose curve; as a rule, active = well fitted cell-killing curve with a large enough effect; inconclusive = small, poorly fitted or top-dose-only effect, or effect the other way; inactive = no such curve, though single readings can be large or run the other way.

What was measured:
[1] = Quantitative High-Throughput drug screen in 47 multiple myeloma cell lines against the NCATS MIPE library collection: Delta47_JCRB cell viability assay (AID 1918925; also: nearly all actives have a fitted effect of over 45% in size)
In short: (§1)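 Primary qHTS used for cherry-picking: cells at 500/well, library compounds for 48 h (37C, 5% CO2), luminescent ATP assay.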

[2] = Quantitative High-Throughput drug screen in 47 multiple myeloma cell lines against the NCATS MIPE library collection: AMO1_DSMZ cell viability assay (AID 1918927; also: nearly all actives have a fitted effect of over 30% in size)
In short: as §1

[3] = Quantitative High-Throughput drug screen in 47 multiple myeloma cell lines against the NCATS MIPE library collection: ARP1_JJKsccF8 cell viability assay (AID 1918928; also: nearly all actives have a fitted effect of over 40% in size)
In short: (§2)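 ATP readout (CellTiter-Glo), 48 h drug incubation, 37 °C/5% CO2, 500 cells per well; normalisation to DMSO (100%) and media-only (0%) controls.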

[4] = Quantitative High-Throughput drug screen in 47 multiple myeloma cell lines against the NCATS MIPE library collection: Karpas620_DSMZ cell viability assay (AID 1918959); also: nearly all actives have a fitted effect of over 30% in size
In short: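 CellTiter-Glo luminescence (ATP) after 48 h compound exposure, 37C/5% CO2; 500 cells/well; MIPE 4.0 approved/investigational drugs pinned in; DMSO = 100%, media only = 0% viability.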

[5] = Quantitative High-Throughput drug screen in 47 multiple myeloma cell lines against the NCATS MIPE library collection: KMM1_JCRB cell viability assay (AID 1918960); also: nearly all actives have a fitted effect of over 30% in size
In short: as §2

[6] = Quantitative High-Throughput drug screen in 47 multiple myeloma cell lines against the NCATS MIPE library collection: ARD_JJKsccE7 cell viability assay (AID 1918929)
In short: as §1

[7] = Quantitative High-Throughput drug screen in 47 multiple myeloma cell lines against the NCATS MIPE library collection: Karpas417_ECACC cell viability assay (AID 1918961); details: Karpas417 myeloma viability, CellTiter-Glo ATP luminescence, 48 h; viability (% of DMSO): at 45.8 µM (top of the series)
In short: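 Myeloma cells (500 per well) were exposed to MIPE 4.0 compounds by pin transfer and incubated 48 hours at 37C, 5% CO2. Viability was read as ATP by CellTiter-Glo luminescence, normalised to DMSO (100%) and media-only (0%) wells.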

[8] = Quantitative High-Throughput drug screen in 47 multiple myeloma cell lines against the NCATS MIPE library collection: EJM_DSMZ cell viability assay (AID 1918926; also: nearly all actives have a fitted effect of over 30% in size)
In short: as §1

Measured: Potency
Potency is read from the fitted curve at half-maximal effect.

Cn1cncc1[C@@](N)(c1ccc(Cl)cc1)c1ccc2c(c1)c(-c1cccc(Cl)c1)cc(=O)n2C
active: [1] 6.62 µM | [2] 7.43 µM | [3] 0.469 µM | [4] 5.9 µM | [5] 9.35 µM

C[C@@H]1CN(CC(=O)Nc2ccc3c(c2)Cc2cccc(-c4cc(=O)cc(N5CCOCC5)o4)c2S3)C[C@H](C)O1
active: [1] 2.64 µM | [2] 5.26 µM | [3] 9.35 µM | [6] 18.7 µM | [5] 10.5 µM

CCN1CCN(Cc2ccc(-c3cc4c(N[C@H](C)c5ccccc5)ncnc4[nH]3)cc2)CC1
active: [6] 0.0469 µM | [4] 0.0332 µM | [5] 0.0743 µM | [7] 8.33 µM

Cc1cc(Nc2cc(N3CCN(C)CC3)nc(Sc3ccc(NC(=O)C4CC4)cc3)n2)n[nH]1
active: [1] 3.72 µM | [8] 14.8 µM | [2] 0.372 µM | [3] 7.43 µM | [4] 0.0332 µM | [5] 5.9 µM | [7] 7.43 µM

O=C(NCCCNc1nc(Nc2cccc(NC(=O)N3CCCC3)c2)ncc1I)c1cccs1
inactive: [4] | [5]
active: [1] 4.69 µM | [3] 16.6 µM

COc1cc(C(C)C)c2c(c1)S(=O)(=O)N(COc1cc(=O)n3cccc(OCCN4CCCCC4)c3n1)C2=O
active: [1] 16.6 µM | [2] 13.2 µM | [4] 20.9 µM | [5] 26.4 µM

Nc1ccc(S(=O)(=O)Nc2ncccn2)cc1
inactive: [8] | [2] | [6] | [4]

COc1cc(=C2C=c3ccccc3=N2)[nH]c1=Cc1[nH]c(C)cc1C
active: [1] 1.87 µM | [3] 1.05 µM | [4] 7.43 µM | [7] 16.6 µM

CC[C@H](CO)Nc1nc(NCc2ccccc2)c2ncn(C(C)C)c2n1
active: [1] 16.6 µM | [2] 9.35 µM
inactive: [4]

CC(C)c1ccccc1Cc1cc(C(=O)Nc2ccc(S(=O)(=O)c3ccccc3C(C)(C)C)cc2)c(O)c(O)c1O
inactive: [2] | [6] | [4] | [5]
active: [1] 7.43 µM | [3] 14.8 µM

C=C1C(=CC=C2CCCC3(C)[C@@H]([C@H](C)C=CC=CC(O)(CC)CC)CC[C@@H]23)C[C@@H](O)C[C@@H]1O (stereo partly specified)
active: [8] 18.7 µM | [2] 14.8 µM | [3] 20.9 µM | [6] 16.6 µM | [4] 20.9 µM | [5] 20.9 µM

COc1c(N2C[C@@H]3CCCN[C@H]3C2)c(F)cc2c(=O)c(C(=O)O)cn(C3CC3)c12
inactive: [1] | [4]
active: [3] 37.2 µM

Cn1c2cc(S(C)=O)sc2c2cnn(Cc3cccc(N)c3)c(=O)c21 (stereo unspecified)
not listed: [1]
inactive: all other assays above

Cn1cc(-c2ccncc2)c(-c2ccc(OCc3ccc4ccccc4n3)cc2)n1
active: [1] 2.64 µM | [2] 3.32 µM | [3] 4.69 µM | [6] 6.62 µM | [4] 4.69 µM | [5] 8.33 µM

CCC(=C(c1ccccc1)c1ccc(OCCN(C)C)cc1)c1ccccc1
active: [1] 23.5 µM | [2] 18.7 µM | [6] 20.9 µM | [4] 23.5 µM | [5] 18.7 µM | [7] 14.8 µM

Fc1cc(-c2cccc3ncc(-c4cnn(C5CCNCC5)c4)nc23)cc(F)c1CN1CCOCC1
active: [1] 7.43 µM | [8] 20.9 µM | [2] 8.33 µM | [3] 16.6 µM | [4] 7.43 µM | [7] 0.418 µM
inactive: [5]

Cc1nc2cnc3ccc(C#Cc4cccnc4)cc3c2n1-c1ccc(C(C)(C)C#N)cc1
inactive: [5]
active: [1] 0.0166 µM | [8] 1.66 µM

CC[C@@H]1C(=O)N(C)c2cnc(Nc3ccc(C(=O)NC4CCN(C)CC4)cc3OC)nc2N1C1CCCC1
active: [2] 0.0833 µM | [3] 0.0372 µM | [6] 0.0296 µM | [5] 0.0235 µM | [7] 1.87 µM

CN1c2cc(O)c(N=NC(N)=O)cc2CC1S(=O)(=O)O (stereo unspecified)
inactive: [8] | [3] | [5]
active: [6] 0.0012 µM

CN[C@H]1CCc2cc(OC)c(OC)c(OC)c2-c2ccc(OC)c(=O)cc21
inactive: [4]
active: [1] 0.001 µM | [3] 0.0015 µM | [7] 0.059 µM

COc1cc(OC2CCN(C)CC2)ccc1Nc1ncc2c(n1)n(C1CCCC1)c(=O)n2C
active: [1] 5.9 µM | [2] 11.8 µM | [3] 16.6 µM | [6] 9.35 µM | [4] 23.5 µM

COC(=O)C1=C(C)NC(C)=C(C(=O)OCCN2CCN(C(c3ccccc3)c3ccccc3)CC2)C1c1cccc([N+](=O)[O-])c1 (stereo unspecified)
inactive: [1] | [8] | [2] | [4] | [5]

Cc1nc2ccc(CN(C)c3ccc(C(=O)N[C@@H](CCC(=O)O)C(=O)O)s3)cc2c(=O)[nH]1
inactive: [8] | [4] | [7]
active: [2] 0.0662 µM | [3] 0.0209 µM

Nc1ccc(C(=O)c2cc3c(ccc4ccccc43)[nH]2)cc1
active: [1] 1.87 µM | [8] 4.18 µM | [3] 2.96 µM

CC(C)(C)NC(=O)[C@H]1CN(Cc2cccnc2)CCN1C[C@@H](O)C[C@@H](Cc1ccccc1)C(=O)N[C@H]1c2ccccc2C[C@H]1O
inactive: [6] | [4] | [7]

Cc1cnc(-c2cnc(NCCNc3ccc(C#N)cn3)nc2-c2ccc(Cl)cc2Cl)[nH]1
inactive: [6] | [4] | [5]

N#Cc1c(O)c2c(-c3ccc(-c4ccccc4O)cc3)csc2[nH]c1=O
inactive: [1] | [3] | [6] | [4] | [5]
